Values without a mark were called inactive.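 Rule for the calls: active = viability at or below 10% of carrier control in both of two separate runs; inconclusive = viability at or below 10% in only one of the two runs; inactive = the rest.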

The assay can be described thus: SK-BR-3 cell growth inhibitors, pilot screen, 24 h, human (AID 572).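 Note: compound exposure lasted between 18 and 24 h rather than exactly 24 h; 100% = carrier-treated control wells.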 As to conditions: SK-BR-3 viability, CellTiter-Glo luminescence, at 10 µM, hits give low values. On the technique in general: ATP-based viability assays read luminescence as a measure of living cells.
In general, viability refers to a read-out of living cells in per cent, often relative to untreated cells. `O=C(Cn1cc2c(n1)CCCCC2)N1CCc2ccccc21`: the viability was 85.5%.
Turning to `CC(C)c1nccn1S(=O)(=O)c1cc(Cl)ccc1Cl`, the viability was 104%.
Under `CC(=O)Nc1cccc(NC(=O)CSc2nn3c(=O)c(C)nnc3s2)c1` stands 100%.
In the case of `CCOc1ccc2nc(Nc3nc4c(c(=O)[nH]3)CCC4)nc(C)c2c1`, the viability was 99.5%.
For `C(=N\c1c(-c2ccccc2)nc2n1CCS2)/c1ccccc1`, the viability is 102%.
For `CCN(CC)S(=O)(=O)c1ccc2oc(C(=O)N3CCOCC3)c(C)c2c1`, the viability is 79.5%.
Under `CCOC(=O)C1CCN(Cc2ccc(OC)c(C)c2OC)CC1` stands 88.5%; under `Cc1cc(N)n2nc(-c3ccccc3)cc2n1`, 95%.
For `Cc1nnc(SCC(=O)Nc2sc3c(c2C#N)CCCC3)[nH]c1=O`, the viability was 95.5%.
For the compound `Cc1cc(NC(=O)COc2cccc(C)c2C)no1`, the viability is 96%.
Consider `Cc1cc(C)c(NC(=O)CSc2nc3c(c(=O)n2C)SC(C)C3)c(C)c1` (configuration not stated), for which the viability was 93.5%.
For the compound `CC(=O)c1ccc(OCC(O)CN2CCN(CCO)CC2)cc1` (configuration not stated), the viability was 116%.
In the case of `CCn1cc(C(=O)NCC2CCCO2)c(=O)c2cc(S(=O)(=O)N(C)C)ccc21` (configuration not stated), the viability is 85.5%.
As to `C=CCSc1nc(N)c2c(C)c(C)sc2n1`, the viability was 98.5%.
For `CC1CCCN(C(=O)c2cc3c(-c4ccc(Cl)cc4)nn(C)c3s2)C1` (configuration not stated), the viability is 89%.
Take `COc1cccc2cc(C(=O)OC3CCN(C)CC3)c(=O)oc12`: the viability is 96%.
For `COC(=O)c1cn(C(=O)c2ccc(Br)o2)c2ccccc12`, the viability was 89%.

Source of the values: PubChem BioAssay.
